Growth inhibition and outcome data for 40 compounds are collected here from PubChem BioAssay.

For part of these data: Measured potencies and affinities stand elsewhere. Calls of active or inactive are those of the source. Unless noted, no rule for the calls is given here.

Sequence of Calcium-dependent protein kinase 1 (Plasmodium falciparum (isolate 3D7)) (P62344 whole entry, looked up): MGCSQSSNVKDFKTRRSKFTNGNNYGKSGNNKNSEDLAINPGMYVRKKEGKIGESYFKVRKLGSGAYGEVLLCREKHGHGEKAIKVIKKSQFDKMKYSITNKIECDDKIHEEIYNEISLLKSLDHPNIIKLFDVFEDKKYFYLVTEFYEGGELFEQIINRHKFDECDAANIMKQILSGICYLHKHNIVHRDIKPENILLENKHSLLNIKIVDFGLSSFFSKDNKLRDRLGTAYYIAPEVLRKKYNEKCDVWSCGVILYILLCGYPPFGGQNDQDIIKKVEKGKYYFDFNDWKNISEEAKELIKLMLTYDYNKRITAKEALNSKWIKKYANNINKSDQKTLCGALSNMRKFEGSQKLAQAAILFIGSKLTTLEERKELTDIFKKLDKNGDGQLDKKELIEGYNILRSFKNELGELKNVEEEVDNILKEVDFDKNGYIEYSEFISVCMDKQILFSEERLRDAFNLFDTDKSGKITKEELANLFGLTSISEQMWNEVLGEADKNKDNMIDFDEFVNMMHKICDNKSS

Tested on in one experiment: not listed separately
As to the kind of experiment: inhibition of 3D7 malaria parasite growth – strain 3D7 (AID 2306).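 Also: 0% = DMSO wells and 100% = chloroquine plus artemisinin control wells.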 The conditions noted are these: P. falciparum 3D7 erythrocytic growth, LDH absorbance, 72 h; at 2 µM; stronger effect = higher value.
Turning to `Cc1cc(=O)c(-c2ccc(OCc3ccc(Cl)cc3)cc2)c(C)[nH]1`, the growth inhibition is 93% (active).
On the same count and under the same terms, the figure for `FC(F)(F)c1ccc2c(NCCCNc3ccnc4cc(C(F)(F)F)ccc34)ccnc2c1` is 100% (active).
On the same count and under the same terms, the figure for `Nc1nc(N)c2c(ccc3c2cnn3Cc2cccnc2)n1` is 95% (active).
On the same count and under the same terms, then `CC(C)Cn1cc2c(ccc3nc(N)nc(N)c32)n1`, with 97% (active); and `CCCCCCCc1c(C)[nH]c2ccc(F)cc2c1=O`, with 98% (active); and `Cc1[nH]c(C)c(-c2ccc(Oc3ccccc3)cc2)c(=O)c1Br`, with 96% (active).
As to `CN(C)S(=O)(=O)n1ccc2c3c(N)nc(N)nc3ccc21`, the growth inhibition was 94% (active).
On the same count and under the same terms, the figure for `CCN(C)C(=O)n1ncc2c3c(N)nc(N)nc3ccc21` is 95% (active).
As to `CCCCNCc1cc(Cl)c2ccccc2c1O`, the growth inhibition was 102% (active).
Still for that read-out and setting: then `Cc1[nH]c(C)c(-c2ccc(Oc3cc(Cl)cc(Cl)c3)cc2)c(=O)c1Br`, with 96% (active).
Same read-out and setting: the figure for `COc1ccc(-c2cnc(N)nc2N)cc1Cl` is 84% (active).
Still for that read-out and setting: the figure for `COc1cc(Cc2cnc(N)nc2N)cc(OCCCCNS(=O)(=O)C(F)(F)F)c1OC` is 84% (active); for `CCC(C)c1cnc2nc(N)nc(N)c2c1C` (stereo unspecified) it is 97% (active); for `Cc1ccccc1OCCCc1c(C)nc(N)nc1N` it is 97% (active).
With `COCCOCCOCCn1ccc2c3c(N)nc(N)nc3ccc21`, the growth inhibition was 97% (active).
The same measure, in the same setting: the figure for `Nc1nc(N)c2c(ccc3c2ccn3Cc2ccc(Br)cc2)n1` is 101% (active).

The next experiment concerns the target Calcium-dependent protein kinase 1 (Plasmodium falciparum (isolate 3D7)) (UniProt P62344). The experiment is described as follows: PfCDPK1 kinase inhibitors, biochemical, TCAMS library (AID 1159585; cut-off not given, nearly all actives have IC50 up to about 0.98 µM;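 also: inhibitors leave more ATP so luminescence rises with inhibition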). The conditions noted are these: recombinant PfCDPK1, Kinase-Glo ATP depletion luminescence. (In general: In Kinase-Glo more light means more ATP remaining.)
As for `CCCOc1cc2c(cc1OCCC)C(C=Cc1ccc(Cl)cc1Cl)=NC(C)C2` (stereo unspecified), the outcome was inactive.
On the same count and under the same terms, then `Cc1[nH]c(C)c(-c2ccc(Oc3cccc(C(F)(F)F)c3)cc2)c(=O)c1Br`, with “inactive”; and `COc1cc(Cc2cnc3nc(N)nc(N)c3c2C)cc(OC)c1OC`, with “inactive”; and `CCNC(=O)CCc1cccc(Br)c1`, with “inactive”.
Still for that read-out and setting: then `NC(N)=NC(=O)Nc1ccc(Cl)c([N+](=O)[O-])c1`, with “inactive”; and `Cc1ccc2ccncc2c1N`, with “inactive”.
On the same count and under the same terms, the entry for `CCOc1cc2ncnc(Nc3ccc(OCc4c(Cl)cccc4Cl)c(OC)c3)c2cc1OCC` is “inactive”; for `CC(=O)Oc1c(Cl)c(C)nc(C)c1-c1ccc(Oc2ccc(OC(F)(F)F)cc2)cc1` it is “inactive”.
Regarding `Nc1ccncc1C(=O)NCCCCN1CCN(c2nsc3ccccc23)CC1`, the result was inactive.
Same read-out and setting: then `CCCc1cc2c3c(N)nc(N)nc3ccc2n1CC`, with “inactive”; and `Cc1[nH]c(C)c(-c2ccc(Oc3ccc(Cl)cc3)cc2)c(=O)c1Cl`, with “inactive”.
Consider `COc1ccc(Cc2c(Cl)nc3nc(N)nc(N)c3c2C)cc1`, for which the result was inactive.
Turning to `Nc1nc(N)c2c(ccc3c2ccn3Cc2ccc3c(c2)OCO3)n1`, the outcome was inactive.
The same measure, in the same setting: then `Cc1nc2nc(N)nc(N)c2c(C)c1Cc1ccc([N+](=O)[O-])cc1`, with “inactive”; and `C=CCn1ccc2c3c(N)nc(N)nc3ccc21`, with “inactive”.
Still for that read-out and setting: the entry for `CCC(=C(CC)c1ccc(O)c(CNC2CCCCC2)c1)c1ccc(O)c(CNC2CCCCC2)c1` is “inactive”; for `Nc1ncc(-c2ccc(S(=O)(=O)Nc3ccc(C(=O)N[C@@H](CCC(=O)O)C(=O)O)cc3)cc2)c(=O)[nH]1` it is “inactive”; for `COc1ccc2c(=O)c(Br)c(C)[nH]c2c1` it is “inactive”.
The same measure, in the same setting: the entry for `CCCN(c1ccc(O)c(CN2CCCCC2)c1)c1ccc([N+](=O)[O-])cn1` is “inactive”; for `Cn1c(=N)cc(-c2cccc(I)c2)c2c(=O)[nH]c(N)nc21` it is “inactive”.
Consider `Cc1cc(=O)c(-c2ccc(Oc3ccc(OC(F)(F)F)cc3)cc2)c(C)[nH]1`, for which the outcome was inactive.
On the same count and under the same terms, the entry for `NC(N)=NC(=O)Nc1cc(Br)c(Cl)c(C(F)(F)F)c1` is “inactive”; for `Cc1cccc(Cn2ccc3c4c(N)nc(N)nc4ccc32)c1` it is “inactive”.
Same read-out and setting: the entry for `CC(C)Cn1ccc2c3c(N)nc(N)nc3ccc21` is “inactive”.
Regarding `Cc1cc(=O)c(-c2ccc(OCc3ccc(Cl)cc3)cc2)c(C)[nH]1`, the result was inactive.
On the same count and under the same terms, the entry for `FC(F)(F)c1ccc2c(NCCCNc3ccnc4cc(C(F)(F)F)ccc34)ccnc2c1` is “inactive”.
Still for that read-out and setting: the entry for `Nc1nc(N)c2c(ccc3c2cnn3Cc2cccnc2)n1` is “inactive”; for `CC(C)Cn1cc2c(ccc3nc(N)nc(N)c32)n1` it is “inactive”; for `CCCCCCCc1c(C)[nH]c2ccc(F)cc2c1=O` it is “inactive”.
The same measure, in the same setting: the entry for `Cc1[nH]c(C)c(-c2ccc(Oc3ccccc3)cc2)c(=O)c1Br` is “inactive”.
`CN(C)S(=O)(=O)n1ccc2c3c(N)nc(N)nc3ccc21`: the outcome was inactive.
On the same count and under the same terms, the entry for `CCN(C)C(=O)n1ncc2c3c(N)nc(N)nc3ccc21` is “inactive”.
On the same count and under the same terms, then `CCCCNCc1cc(Cl)c2ccccc2c1O`, with “inactive”; and `Cc1[nH]c(C)c(-c2ccc(Oc3cc(Cl)cc(Cl)c3)cc2)c(=O)c1Br`, with “inactive”; and `COc1ccc(-c2cnc(N)nc2N)cc1Cl`, with “inactive”.
Same read-out and setting: the entry for `COc1cc(Cc2cnc(N)nc2N)cc(OCCCCNS(=O)(=O)C(F)(F)F)c1OC` is “inactive”; for `CCC(C)c1cnc2nc(N)nc(N)c2c1C` (stereo unspecified) it is “inactive”.
For `Cc1ccccc1OCCCc1c(C)nc(N)nc1N`, the result was inactive.
Same read-out and setting: then `COCCOCCOCCn1ccc2c3c(N)nc(N)nc3ccc21`, with “inactive”; and `Nc1nc(N)c2c(ccc3c2ccn3Cc2ccc(Br)cc2)n1`, with “inactive”.

The target of another experiment is Plasmodium falciparum protein kinase 6 (PK6, PF3D7_1337100) (UniProt Q8IDW1). The experiment is described as follows: PfPK6 kinase inhibitors, biochemical, TCAMS library (AID 1159586). The conditions noted are these: recombinant PfPK6, Kinase-Glo ATP depletion luminescence.
Sequence of Plasmodium falciparum protein kinase 6 (PK6, PF3D7_1337100) (Q8IDW1 1-305): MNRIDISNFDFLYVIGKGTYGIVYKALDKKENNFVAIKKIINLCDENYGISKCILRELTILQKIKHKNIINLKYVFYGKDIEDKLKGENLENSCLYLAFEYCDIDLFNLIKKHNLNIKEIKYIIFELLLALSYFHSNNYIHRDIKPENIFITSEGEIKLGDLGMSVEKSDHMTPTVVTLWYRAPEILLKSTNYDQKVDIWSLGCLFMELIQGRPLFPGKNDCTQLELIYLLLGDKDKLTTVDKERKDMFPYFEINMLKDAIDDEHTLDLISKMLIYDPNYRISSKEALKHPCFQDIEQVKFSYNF
Consider `CCCOc1cc2c(cc1OCCC)C(C=Cc1ccc(Cl)cc1Cl)=NC(C)C2` (stereo unspecified), for which the result was inactive.
Still for that read-out and setting: then `Cc1[nH]c(C)c(-c2ccc(Oc3cccc(C(F)(F)F)c3)cc2)c(=O)c1Br`, with “inactive”.
Same read-out and setting: then `COc1cc(Cc2cnc3nc(N)nc(N)c3c2C)cc(OC)c1OC`, with “inactive”; and `CCNC(=O)CCc1cccc(Br)c1`, with “inactive”; and `NC(N)=NC(=O)Nc1ccc(Cl)c([N+](=O)[O-])c1`, with “inactive”.
Same read-out and setting: then `Cc1ccc2ccncc2c1N`, with “inactive”; and `CCOc1cc2ncnc(Nc3ccc(OCc4c(Cl)cccc4Cl)c(OC)c3)c2cc1OCC`, with “inactive”; and `CC(=O)Oc1c(Cl)c(C)nc(C)c1-c1ccc(Oc2ccc(OC(F)(F)F)cc2)cc1`, with “inactive”.
As to `Nc1ccncc1C(=O)NCCCCN1CCN(c2nsc3ccccc23)CC1`, the result was inactive.
The same measure, in the same setting: the entry for `CCCc1cc2c3c(N)nc(N)nc3ccc2n1CC` is “inactive”.
With `Cc1[nH]c(C)c(-c2ccc(Oc3ccc(Cl)cc3)cc2)c(=O)c1Cl`, the outcome was inactive.
Still for that read-out and setting: the entry for `COc1ccc(Cc2c(Cl)nc3nc(N)nc(N)c3c2C)cc1` is “inactive”; for `Nc1nc(N)c2c(ccc3c2ccn3Cc2ccc3c(c2)OCO3)n1` it is “inactive”.
On the same count and under the same terms, the entry for `Cc1nc2nc(N)nc(N)c2c(C)c1Cc1ccc([N+](=O)[O-])cc1` is “inactive”; for `C=CCn1ccc2c3c(N)nc(N)nc3ccc21` it is “inactive”; for `CCC(=C(CC)c1ccc(O)c(CNC2CCCCC2)c1)c1ccc(O)c(CNC2CCCCC2)c1` it is “inactive”.
Still for that read-out and setting: then `Nc1ncc(-c2ccc(S(=O)(=O)Nc3ccc(C(=O)N[C@@H](CCC(=O)O)C(=O)O)cc3)cc2)c(=O)[nH]1`, with “inactive”; and `COc1ccc2c(=O)c(Br)c(C)[nH]c2c1`, with “inactive”.
`CCCN(c1ccc(O)c(CN2CCCCC2)c1)c1ccc([N+](=O)[O-])cn1`: the outcome was inactive.
On the same count and under the same terms, then `Cn1c(=N)cc(-c2cccc(I)c2)c2c(=O)[nH]c(N)nc21`, with “inactive”.
Same read-out and setting: the entry for `Cc1cc(=O)c(-c2ccc(Oc3ccc(OC(F)(F)F)cc3)cc2)c(C)[nH]1` is “inactive”.
Still for that read-out and setting: the entry for `NC(N)=NC(=O)Nc1cc(Br)c(Cl)c(C(F)(F)F)c1` is “inactive”; for `Cc1cccc(Cn2ccc3c4c(N)nc(N)nc4ccc32)c1` it is “inactive”; for `CC(C)Cn1ccc2c3c(N)nc(N)nc3ccc21` it is “inactive”.
In the case of `Cc1cc(=O)c(-c2ccc(OCc3ccc(Cl)cc3)cc2)c(C)[nH]1`, the result was inactive.
`FC(F)(F)c1ccc2c(NCCCNc3ccnc4cc(C(F)(F)F)ccc34)ccnc2c1`: the result was inactive.
Consider `Nc1nc(N)c2c(ccc3c2cnn3Cc2cccnc2)n1`, for which the outcome was inactive.
`CC(C)Cn1cc2c(ccc3nc(N)nc(N)c32)n1`: the outcome was inactive.
On the same count and under the same terms, then `CCCCCCCc1c(C)[nH]c2ccc(F)cc2c1=O`, with “inactive”.
On the same count and under the same terms, the entry for `Cc1[nH]c(C)c(-c2ccc(Oc3ccccc3)cc2)c(=O)c1Br` is “inactive”; for `CN(C)S(=O)(=O)n1ccc2c3c(N)nc(N)nc3ccc21` it is “inactive”.
Same read-out and setting: the entry for `CCN(C)C(=O)n1ncc2c3c(N)nc(N)nc3ccc21` is “inactive”; for `CCCCNCc1cc(Cl)c2ccccc2c1O` it is “inactive”.
As for `Cc1[nH]c(C)c(-c2ccc(Oc3cc(Cl)cc(Cl)c3)cc2)c(=O)c1Br`, the result was inactive.
The same measure, in the same setting: the entry for `COc1ccc(-c2cnc(N)nc2N)cc1Cl` is “inactive”; for `COc1cc(Cc2cnc(N)nc2N)cc(OCCCCNS(=O)(=O)C(F)(F)F)c1OC` it is “inactive”.
On the same count and under the same terms, then `CCC(C)c1cnc2nc(N)nc(N)c2c1C` (stereo unspecified), with “inactive”; and `Cc1ccccc1OCCCc1c(C)nc(N)nc1N`, with “inactive”.
The same measure, in the same setting: then `COCCOCCOCCn1ccc2c3c(N)nc(N)nc3ccc21`, with “inactive”; and `Nc1nc(N)c2c(ccc3c2ccn3Cc2ccc(Br)cc2)n1`, with “inactive”.
